# HT1080NT lethal: qHTS for induction of synthetic lethality in tumor cells producing 2HG: qHTS for the HT-1080-NT fibrosarcoma cell line | hit rate 1.6% among 360,000 | Potency, µM (highest dose often 46.1 µM), for the others: at the highest dose activity, negative = less viability, hits mostly cytotoxic | HT-1080-NT fibrosarcoma viability, CellTiter-Glo ATP luminescence, 48 h;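 note: NT is the 2HG producing partner of a matched IDH1 knockdown line; potency is the fitted concentration of half-maximal effect; 0% = DMSO-treated cells and -100% = media-only wells without cells; nearly all actives have a fitted effect of over 55% in size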
#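 Viability of the 2HG-overproducing fibrosarcoma line after 48 hours of compound exposure at 37 degrees C was determined by luminescence with CellTiter-Glo, and concentration-effect curves were then fitted and categorized.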
# IL1B secr inh: qHTS for Inhibitors of Inflammasome Signaling: IL-1-beta AlphaLISA Primary Screen; activity change, % at 57.5 µM; AID 743279, 2014; THP-1 LPS/ATP IL-1B secretion, AlphaLISA, 16 h; hits give low values; hit rate 4.7% among 360,000; in the data active = activity change below about -50%; inconclusive = mostly about -30% to -49%
#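 Secreted IL-1B measured by AlphaLISA bead assay after 16 h compound exposure of THP-1 cells; compounds (final up to 57.5 uM) added 1 h before LPS (250 ng/mL) and ATP (1.25 mM) stimulation; lower signal means less secretion.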
# DT40 TDP1 no CPT: qHTS for Inhibitors of human tyrosyl-DNA phosphodiesterase 1 (TDP1): qHTS in cells in absence of CPT. DT40 Tdp1-/- hTDP1 cells, no CPT, ATP luminescence, 48 h. Potency, µM (highest dose often 46.2 µM), for the others: at the highest dose activity change, negative = growth inhibition, actives largely listed as inhibitors. hit rate 15% among 420,000. AID 686978, 2013; note: potency is the fitted concentration of half-maximal effect; nearly all actives have a fitted effect of over 55% in size
#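 Camptothecin absent (DMSO only). Human TDP1-complemented DT40 knockout cells, 400 cells/well, 37 °C for minimum 48 hr; ATP measured via CellTiter-Glo, 30 min dark incubation, luminescence.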
# HT1080 IDH1KD tx: qHTS for induction of synthetic lethality in tumor cells producing 2HG: qHTS for the HT-1080-IDH1KD cell line | Potency, µM (highest dose often 46.1 µM), for inactives: at the top dose activity, negative = toxicity, actives largely listed as cytotoxic | HT-1080 IDH1 knockdown viability, ATP luminescence, 48 h | hit rate 2% among 360,000;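 note: potency is the fitted concentration of half-maximal effect; 0% = DMSO wells and -100% = cell-free medium wells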
#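 IDH1KD HT-1080 cells, 750/well, RPMI + 5% FBS; compound pinned after 2 h settling; 48 h, 37 °C; CellTiter-Glo luminescence; % activity normalised to DMSO and no-cell wells; curves fitted, classed by r2 and efficacy.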
# DT40 TDP1 CPT: qHTS for Inhibitors of human tyrosyl-DNA phosphodiesterase 1 (TDP1): qHTS in cells in presence of CPT; chicken DT40 Tdp1-/-;hTDP1 cells + 20 nM CPT, ATP luminescence, 48 h; Potency, µM (series often up to 46.2 µM), for inactives: at the highest dose activity change, negative = growth inhibition, actives largely listed as inhibitors; AID 686979, 2013; hit rate 12% among 420,000; note: potency is the fitted concentration of half-maximal effect; nearly all actives have a fitted effect of over 55% in size
#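 Chicken DT40 Tdp1-/- cells complemented with human TDP1, 400 cells/well, exposed to compounds plus 20 nM camptothecin for at least 48 h at 37 C; viability read as ATP content by CellTiter-Glo luminescence.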
# uPA generation: qHTS for Inhibitors of Cell Surface uPA Generation | cell surface uPA generation assay, qHTS | Potency, µM (series often up to 38.3 µM), without a hit: at the top dose activity change, negative = inhibition, actives largely listed as inhibitors | hit rate 0.31% among 330,000 | AID 540303, 2011; active = well fitted inhibition curve with a large enough effect; inconclusive = small, poorly fitted or top-dose-only effect; inactive = no such curve, though single readings can be large or run the other way; tested in mouse RAW 264.7 cells; note: potency is the fitted concentration of half-maximal effect; nearly all actives have a fitted effect of over 55% in size
# Starred values were filed as active, the others as inactive; ? = inconclusive; / = no result given; ! = not active in a repeat. Shown are actives, neighbours in structure and some others; about 19% of the full set was active somewhere. Unless noted, calls come from the whole dose curve; as a rule, active = well fitted curve in the direction sought with a large enough effect; inconclusive = small, poorly fitted or top-dose-only effect, or another doubt; inactive = no such curve, though single readings can be large; an effect the other way counts as inactive or inconclusive. Unless noted, % is set by controls: 0 for no effect and ±100 for the full control effect.
SMILES,HT1080NT lethal,IL1B secr inh,DT40 TDP1 no CPT,HT1080 IDH1KD tx,DT40 TDP1 CPT,uPA generation
COc1ccc(NC(=O)C2(C)Cc3c(-c4cccc(C(N)=O)c4)ccnc3O2)cn1 (stereo not given),?,28.7,2.31µM*,4.61µM*,3.66µM*,/
Cc1sc2ncnc(N3CCC(C(=O)Nc4nc(-c5ccc(F)cc5)cs4)CC3)c2c1C,-1.8%,13.7,16.4µM*,-22.3%,?,-0.6%
Cc1cc(C)nc(-n2nc(C)cc2NC(=O)CN2CCCC2)n1,14.6%,3.2,-4.1%,1.3%,-2.3%,11.0%
Cc1n[nH]c(=O)c2c(NC(=O)CSc3nncs3)oc(C)c12,-0.7%,22.1,-5.1%,3.4%,-0.5%,2.1%
COc1ccc(-c2ccc(C(=O)NCCc3ccccc3)c3occc23)c(C)c1,?,-15.4,20.6µM*,?,20.6µM*,/
COc1ccccc1C#Cc1cnc2c(c1)C(=O)N([C@H](C)CO)C[C@@H](C)[C@@H](CN(C)C(=O)c1ccc3c(c1)OCO3)O2,-7.2%,?,?,-0.1%,?,/
Cc1cc2cc(CN(Cc3cccs3)C(c3nnnn3C(C)(C)C)C(C)C)c3nnnn3c2cc1C (stereo not given),3.4%,20.4,9.2µM*,2.1%,14.6µM*,-0.3%
CCc1cccc(C)c1NC(=S)NCc1ccc2[nH]c(C)cc2c1,0.9%,-29.5,18.4µM*,-16.8%,23.1µM*,2.1%
CCc1ccc(NC(=S)NC(=O)c2c(-c3ccccc3Cl)noc2C)cc1,-8.3%,-50.8*,?,-0.8%,11.7%,3.4%
COc1ccccc1-c1nnc(SCC(=O)N2CCCCC2)o1,1.1%,-14.5,0.0%,-7.5%,-0.2%,-4.7%
COc1ccc(CCN(C)Cc2nc(Cc3ccc(OC)c(OC)c3)no2)cc1OC,-3.5%,0.0,?,-6.8%,?,0.3%
CCOc1ccc(NC(=O)Cn2cc(C(=O)c3ccc(C)c(C)c3)c(=O)c3cc(OC)c(OC)cc32)cc1,/,/,-1.0%,/,-11.8%,/
O=C(Cc1ccccc1)NCC(=O)OCC(=O)c1ccc(Cl)c([N+](=O)[O-])c1,3.9%,?,?,1.4%,?,-3.9%
COc1ccccc1-c1noc(CCC(=O)Nc2cccnc2)n1,0.5%,29.7,?,-1.5%,-27.9%,/
O=C(c1ccco1)N1CCN(c2ccc(N3CCCCC3)nn2)CC1,13.5%,4.0,-1.8%,15.4%,9.8%,-5.4%
CCOc1ccc(NS(=O)(=O)c2cccc(C(=O)N3CCN(C/C=C/c4ccccc4)CC3)c2)cc1,6.3%,?,16.4µM*,0.3%,?,-9.0%
Cc1cccc(-n2c3nc(=O)[nH]c(=O)c-3cc3cc([N+](=O)[O-])ccc32)c1,?,-100.6*,-113.3%,?,4.61µM*,-12.9%
CC(C(=O)N1c2ccccc2CCc2ccccc21)n1nnc(-c2ccc(N(C)C)cc2)n1 (stereo not given),1.3%,-20.4,16.4µM*,-3.6%,?,6.0%
COc1ccc(/C=N/Nc2nc(Nc3ccccc3)nc(N3CCCCC3)n2)cc1OC,-15.3%,-16.5,20.6µM*,-13.1%,?,-3.7%
Cc1ccc(-c2cc(-c3c(C)nn(C)c(=O)c3N)[nH]n2)cc1,2.5%,0.0,9.2µM*,2.1%,16.4µM*,12.3%
Cc1cccn2c(=O)c3cc(C#N)c(=NC(=O)c4ccccc4)n(Cc4ccco4)c3nc12,-1.7%,-76.4*!,18.4µM*,7.4%,18.4µM*,4.1%
COc1ccc(NC(C)=O)c([N+](=O)[O-])c1[N+](=O)[O-],-8.2%,-68.9*,?,-9.0%,?,-2.4%
COCCNC(=O)C1(C)CCCN(C(=O)c2ccc(F)c(Cl)c2)C1 (stereo not given),25.3%,16.1,-0.3%,21.0%,0.4%,/
O=S(=O)(O)c1cc(O)c2c(O)c(N=Nc3cc(Cl)ccc3O)c(S(=O)(=O)O)cc2c1,?,-29.6,18.4µM*,?,18.4µM*,-5.8%
COc1ccc(NC(=O)C2(C)Cc3c(-c4ccc(N(C)C)cc4)ccnc3O2)cn1 (stereo not given),?,-5.7,9.2µM*,?,23.1µM*,/
SMILES,HT1080NT lethal,IL1B secr inh,DT40 TDP1 no CPT,HT1080 IDH1KD tx,DT40 TDP1 CPT,uPA generation
CCN(CC)C(=O)Cn1c(=O)n(-c2ccc(OC)cc2OC)c(=O)c2c(C)c(C(=O)N(CC)CC)sc21,/,/,16.9%,/,4.6%,/
Cc1ccc(-n2c(SCC(=O)N3CCCc4ccccc43)nc3c([nH]c4ccccc43)c2=O)cc1,/,/,-19.8%,/,-9.9%,/
CCCCn1c(SCC(=O)Nc2ccc3c(c2)OCCO3)nnc1C(CC)N(C)C (stereo not given),10.3%,-5.7,-22.1%,9.6%,-6.9%,-7.7%
CSc1nn(Cc2ccc(C)cc2)c(N)c1S(=O)(=O)c1ccccc1,/,/,23.1µM*,/,20.6µM*,/
CC1CCC(NC(=O)CN2C(=O)NC(C)(C)C2=O)CC1 (stereo not given),13.5%,6.0,2.5%,4.5%,-8.7%,0.2%
O=C(/C(=C/O)N=Nc1ccccc1)c1ccco1,-2.6%,-16.2,?,-23.2%,?,-0.2%
CCCCCc1ccc(CC(=O)N2CCOCC2)cc1,4.6%,44.8,-1.2%,-0.1%,?,-11.3%
Cc1cccc(OCCSCc2nc3ccccc3[nH]2)c1,-9.4%,7.6,20.6µM*,-6.0%,16.4µM*,12.5%
COc1cccc(N2CCN(C(=O)c3cc(-c4ccc(F)cc4)[nH]c3C)CC2)c1,-25.7%,?,20.6µM*,?,14.6µM*,7.8%
COc1cccc2c1cc1c(=O)n(CC(=O)N3CCN(c4cccc(C)c4)C(C)C3)nc(C)n12 (stereo not given),/,/,3.5%,/,-21.6%,/
FC(F)Oc1ccc(-n2cc(-c3ccccc3)[n+]3c2CCCCC3)cc1,-11.5%,-22.7,5.8µM*,-4.7%,5.17µM*,-8.9%
Cc1cc(C)cc(OCCCn2ccnc2)c1,0.4%,22.5,-9.0%,-0.4%,-11.2%,4.2%
Cn1cc(-c2coc3c(C(=O)NCc4cccs4)cccc23)cn1,8.4%,-8.9,?,2.4%,?,/
O=C1c2ccccc2C(Nc2ccc3nc(-c4cccnc4)[nH]c3c2)N1Cc1ccco1 (stereo not given),0.6%,0.0,7.31µM*,1.8%,9.2µM*,-2.9%
CN1C[C@@H]2[C@@H]3C(=O)N(Cc4ccccc4)C(=O)[C@@H]3[C@](Cc3ccccc3)(C1=O)N2C(=O)c1ccc(Cl)cc1,3.7%,-18.2,-9.2%,7.1%,?,6.1%

# Screens (PubChem)
